From PubChem
Shown is part of a subset that was picked to be rich in hits.
Giardia FBPA inh: inhibitors of Giardia lamblia fructose-1,6-bisphosphate aldolase; Potency, µM (series often up to 59.6 µM), inactives show at the top dose activity, negative = inhibition, actives largely listed as inhibitors; purified Giardia FBPA; A8B2U2; 290,000 compounds, 0.71% hits; further: potency means the concentration at half of the fitted maximal effect; on the % scale 0 is the no-effect control and ±100 the full control effect; nearly all actives have a fitted effect of over 55% in size
Target sequence (A8B2U2 whole entry, looked up): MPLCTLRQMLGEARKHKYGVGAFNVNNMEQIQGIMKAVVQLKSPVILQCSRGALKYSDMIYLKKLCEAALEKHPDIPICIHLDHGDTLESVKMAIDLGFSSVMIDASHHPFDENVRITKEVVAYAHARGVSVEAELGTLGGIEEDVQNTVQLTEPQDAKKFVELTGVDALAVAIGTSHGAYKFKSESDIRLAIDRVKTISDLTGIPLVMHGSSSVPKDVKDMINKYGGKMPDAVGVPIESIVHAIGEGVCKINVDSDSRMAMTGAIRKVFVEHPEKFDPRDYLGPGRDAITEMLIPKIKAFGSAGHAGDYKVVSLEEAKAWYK
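40 nM FBPA preincubated 10 min at RT with compound (up to 57.5 uM final), then substrate plus GAPDH/TPI/NAD/arsenate coupling and diaphorase/resazurin added. Fluorescence read after 20 min at RT, 525/598 nm.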
Shiga inhibitor: Shiga toxin inhibition; Vero cells, Shiga toxin protein synthesis inhibition reporter; inhibition, % at 38.7 µM; 290,000 compounds, 9.2% hits; AID 2315; in the data active means inhibition mostly above about 28%, no sharp cut-off; inactive means mostly below about 43%; further: 0% is about no effect
Cycloheximide cs: counter-screen hit for Shiga toxin inhibitors, cycloheximide. 300,000 compounds, 12% hits. max response, %. cell reporter, cycloheximide protein synthesis inhibition counterscreen. AID 2314; in the data active means max response mostly above about 13%, no sharp cut-off; inactive means mostly below about 14%; further: read at 38.3 µM for the half of the compounds with a filed dose; 0% is about no effect
RE007 growth inh: less growth of the S. pombe RE007 Vpr strain; S. pombe RE007 Vpr strain, BacTiter-Glo ATP luminescence, 24 h; AID 651644; Potency, µM (highest dose often 92.2 µM), inactives show top-dose activity change, negative = less growth, actives largely listed as inhibitors; 360,000 compounds, 0.21% hits; active means well fitted falling curve with a large enough effect; inconclusive means small, poorly fitted or top-dose-only effect; inactive means no such curve, though single readings can be large or run the other way; further: potency means the concentration at half of the fitted maximal effect; on the % scale 0 is the no-effect control and ±100 the full control effect; nearly all actives have a fitted effect of over 50% in size
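Fission yeast RE007 carrying one integrated HIV-1 vpr copy, seeded at OD 0.01 in PMG+AL medium with 23 nL pinned compound. Grown 24 h at 30 degrees; viability read by BacTiter-Glo luminescence after 5 min.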
LmPK inhibitor: inhibitors of Leishmania mexicana pyruvate kinase. purified LmPK, Kinase-Glo ATP luminescence, 1 h. Potency, µM (titrated, usually from 57.5 µM), inactives show top-dose activity change, negative = inhibition, usual class: inhibitors. 290,000 compounds, 0.37% hits; further: potency means the concentration at half of the fitted maximal effect; on the % scale 0 is the no-effect control and ±100 the full control effect
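qHTS format; LmPK 0.1 nM; substrates PEP 0.5 mM and ADP 0.1 mM. One-hour room-temperature incubation, then coupled luciferase luminescence; 0.5 nM enzyme wells mark activation.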
Tb PYK inh: T. brucei pyruvate kinase inhibition; TbPYK enzyme, Kinase-Glo Plus ATP luminescence, 45 min; Q57TT1; AID 624173; Potency, µM (doses to about 76.8 µM), without a hit: at the highest dose activity, negative = inhibition, usual class: inhibitors; 410,000 compounds, 0.12% hits; further: potency means the concentration at half of the fitted maximal effect; on the % scale 0 is the no-effect control and ±100 the full control effect; nearly all actives have a fitted effect of over 50% in size
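Glycolytic pyruvate kinase of T. brucei was incubated with substrate, test compound and 130 uM ADP for 45 minutes at room temperature. Luminescent Kinase-Glo Plus signal was measured after 10 minutes.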
An asterisk follows results filed as active; ? = inconclusive; / = no result given. Unless noted, the call rests on the fitted dose curve; in most records, active means well fitted curve in the direction sought with a large enough effect; inconclusive means small, poorly fitted or top-dose-only effect, or another doubt; inactive means no such curve, though single readings can be large; an effect the other way counts as inactive or inconclusive.

SMILES	Giardia FBPA inh	Shiga inhibitor	Cycloheximide cs	RE007 growth inh	LmPK inhibitor	Tb PYK inh
COc1ccc(CNc2ccc(C(=O)O)cc2)cc1	16%	44*	26*	0%	-4%	-3%
O=C1CC(N2CCN(c3ccc(F)cc3)CC2)C(=O)N1c1ccc(F)cc1 (configuration not stated)	3%	10	1	-2%	-4%	0%
CC(C)Oc1ccc(CNC(=O)CCn2c(=O)c3cccn3c3ccc(F)cc32)cc1	/	/	/	/	/	4%
COC(=O)[C@]12CCCCC=C1N(CCC1=CCCCC1)C(=O)[C@H](CC(=O)NCc1cccc3ccccc13)C2	/	/	/	-5%	/	-6%
O=C1CCCN1CCC1CCN(C2CC(=O)N(Cc3ccc(N4CCCC4=O)cc3)C2=O)CC1 (configuration not stated)	2%	-6	-1	?	3%	2%
CCOc1cccc2cc(-c3nc(-c4ccccc4C)no3)c(=O)oc12	/	/	/	/	/	-1%
CCc1nc2c(OCc3ccc(C#N)cc3)cccn2c1N(C)C(=O)c1cccs1	/	/	/	-4%	/	-3%
COc1cccc(C(=O)Nc2ccc(-c3nc4ccccc4s3)cc2Cl)c1	/	/	/	/	/	1%
O=C(Nc1cccc([N+](=O)[O-])c1)c1[nH]ncc1Cl	0%	97*	62*	-10%	-17%	4%
COc1ccccc1N1CCN(/N=C\c2ccc(C)o2)CC1	-7%	100*	45	?	-2%	5%
CC(C)C(=O)NC(=S)Nc1ccccc1N1CCN(C(=O)c2ccc(Cl)cc2)CC1	-6%	-19	32*	-3%	-6%	-5%
CCOC(=O)Cc1csc(NC(=O)Nc2ccc(F)cc2)n1	-1%	14	12*	-14%	-1%	-1%
O=C(Cc1c(F)cccc1Cl)NNC(=O)Nc1ccc2c(c1)OCO2	-7%	-7	-4	-2%	-12%	-11%
COc1ccc(C(=O)Nc2ccccc2C(=O)NCC2CCCO2)cc1 (configuration not stated)	-12%	-3	-2	-3%	-11%	-1%
COc1cc(CN2C[C@@H](CO)O[C@@H](n3cnc4c(NC5CCCC5)ncnc43)C2)cc(OC)c1OC	/	/	/	-9%	/	1%
C=CCN(CC=C)S(=O)(=O)c1ccc2nc(NC(=O)C(C)C)sc2c1	0%	-10	-1	-11%	0%	-11%
O=[N+]([O-])c1ccc2c(c1)Cc1cc(F)ccc1-2	/	/	/	-18%	/	-4%
CCN(CC)c1ccc(CNCCc2ccccc2F)cc1	-9%	-18	-3	13%	3%	-4%
NC(=O)c1nsc(C(=O)N(c2ccc3c(c2)OCCO3)C(C(=O)NCC2CCCO2)c2ccc(F)cc2)c1N (configuration not stated)	-9%	64*	28*	4%	8%	0%
Cc1ccc(NC(=S)NCc2cccs2)cc1	0%	9	31*	5%	0%	0%
O=C(NCc1nc(-c2ccccc2)no1)c1cccs1	3%	29	7	-5%	0%	1%
Fc1cccc(-c2n[nH]c(=S)n2-c2ccccc2)c1	7%	/	0	7%	?	?
CCCCCn1c(=O)c(-c2nc3ccccc3[nH]2)c(O)c2ccccc21	8%	4	-2	1%	-2%	0%
COc1cc(C2Nc3cc(Cl)c(S(N)(=O)=O)cc3S(=O)(=O)N2)ccc1OCc1ccccc1 (configuration not stated)	-15%	128*	55*	-26%	-21%	-16%
CCc1sc(C(=O)Nc2ncccc2C)cc1C	13%	55	41*	-6%	-4%	-8%
SMILES	Giardia FBPA inh	Shiga inhibitor	Cycloheximide cs	RE007 growth inh	LmPK inhibitor	Tb PYK inh
CCC(=O)OCC(=O)C1(OC(=O)CC)C(C)CC2C3C(Cl)CC4=CC(=O)C=C[C@@]4(C)C3C(O)C[C@@]21C (some centres not stated)	-8%	/	/	/	/	/
CC(=O)c1cccc(NC(=S)Nc2ccc(F)cc2)c1	-10%	19	13*	7%	2%	1%
COc1ccc2c(c1)c(CCN1CCOCC1)c(C)n2C(=O)c1cccc(Cl)c1Cl	-10%	/	/	/	/	/
Nc1ccc(-c2nc3ccc(-c4nc5ccccc5o4)cc3[nH]2)cc1	5%	39	28*	3%	6%	2%
CN(c1cc(=O)n2ccccc2n1)C1CCCCC1	-8%	24	24*	-18%	-5%	5%
COc1ccc(CCNC(=O)c2cc3ccc(Cl)cc3nc2N)cc1	/	/	/	-18%	/	7%
